Assay [1] deals with T1, Mitogen-activated protein kinase 12 (Homo sapiens) (UniProt P53778).
T1 sequence (whole entry): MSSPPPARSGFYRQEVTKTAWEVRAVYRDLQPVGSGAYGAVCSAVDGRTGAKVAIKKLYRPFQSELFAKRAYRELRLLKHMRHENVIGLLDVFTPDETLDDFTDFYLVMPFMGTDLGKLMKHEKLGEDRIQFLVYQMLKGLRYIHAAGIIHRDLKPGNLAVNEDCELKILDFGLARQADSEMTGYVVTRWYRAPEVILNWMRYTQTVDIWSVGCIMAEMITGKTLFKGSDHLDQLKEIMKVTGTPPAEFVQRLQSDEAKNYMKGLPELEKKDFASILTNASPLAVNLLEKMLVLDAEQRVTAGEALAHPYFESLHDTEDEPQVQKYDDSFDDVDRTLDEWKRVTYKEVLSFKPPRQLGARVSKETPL
The conditions noted are these: at 1 µM.

Assay [2] concerns the target SRSF protein kinase 1 (Homo sapiens) (UniProt Q96SB4). The conditions noted are these: at 0.1 µM.
The target is the same in assay [3]. The conditions noted are these: at 1 µM.
Assay [4] addresses Phosphatidylinositol 4,5-bisphosphate 3-kinase catalytic subunit alpha isoform (Homo sapiens) (UniProt P42336). The conditions noted are these: at 0.1 µM.
Assay [5] has the same target. The conditions noted are these: at 1 µM.
For assay [6], the target named is T2, Phosphatidylinositol 4,5-bisphosphate 3-kinase catalytic subunit delta isoform (Homo sapiens) (UniProt O00329).
T2 sequence (whole entry): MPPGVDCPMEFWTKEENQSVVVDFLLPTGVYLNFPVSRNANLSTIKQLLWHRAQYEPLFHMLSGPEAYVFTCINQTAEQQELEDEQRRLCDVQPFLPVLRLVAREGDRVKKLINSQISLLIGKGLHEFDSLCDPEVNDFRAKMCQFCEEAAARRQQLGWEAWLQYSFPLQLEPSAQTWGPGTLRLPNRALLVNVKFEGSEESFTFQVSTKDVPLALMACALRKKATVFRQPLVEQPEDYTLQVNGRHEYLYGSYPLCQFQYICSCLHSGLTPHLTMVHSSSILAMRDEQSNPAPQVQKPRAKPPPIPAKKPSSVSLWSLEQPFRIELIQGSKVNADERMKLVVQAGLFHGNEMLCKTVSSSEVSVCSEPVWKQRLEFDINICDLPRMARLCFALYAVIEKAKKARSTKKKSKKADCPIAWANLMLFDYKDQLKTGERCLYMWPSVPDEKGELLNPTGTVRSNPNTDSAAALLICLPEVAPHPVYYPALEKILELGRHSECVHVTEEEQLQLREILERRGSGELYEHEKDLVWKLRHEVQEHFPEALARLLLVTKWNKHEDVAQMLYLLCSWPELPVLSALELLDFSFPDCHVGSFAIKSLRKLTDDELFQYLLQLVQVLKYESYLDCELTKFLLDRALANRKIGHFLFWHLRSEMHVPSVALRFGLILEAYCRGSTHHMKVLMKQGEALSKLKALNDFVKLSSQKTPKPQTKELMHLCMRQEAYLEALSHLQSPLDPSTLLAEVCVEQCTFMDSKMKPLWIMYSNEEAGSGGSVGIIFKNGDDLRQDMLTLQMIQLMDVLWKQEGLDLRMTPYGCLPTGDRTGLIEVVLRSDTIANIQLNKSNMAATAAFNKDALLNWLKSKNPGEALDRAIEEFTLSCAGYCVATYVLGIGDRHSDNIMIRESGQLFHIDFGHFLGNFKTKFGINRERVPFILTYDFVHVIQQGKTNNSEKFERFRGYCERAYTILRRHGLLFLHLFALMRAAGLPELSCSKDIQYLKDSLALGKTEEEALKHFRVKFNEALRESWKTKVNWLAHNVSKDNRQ
The conditions noted are these: at 0.1 µM.

Assay [7] has as its target T2, Phosphatidylinositol 4,5-bisphosphate 3-kinase catalytic subunit delta isoform (Homo sapiens). The conditions noted are these: at 1 µM.
For assay [8], the target named is Phosphatidylinositol 4-kinase beta (Homo sapiens) (UniProt Q9UBF8). The conditions noted are these: at 0.1 µM.
Assay [9] shares this target. The conditions noted are these: at 1 µM.
For assay [10], the target named is Sphingosine kinase 1 (Homo sapiens) (UniProt Q9NYA1). The conditions noted are these: at 0.1 µM.
Assay [11] shares this target. The conditions noted are these: at 1 µM.
The target in assay [12] is T3, Sphingosine kinase 2 (Homo sapiens) (UniProt Q9NRA0).
T3 sequence (whole entry): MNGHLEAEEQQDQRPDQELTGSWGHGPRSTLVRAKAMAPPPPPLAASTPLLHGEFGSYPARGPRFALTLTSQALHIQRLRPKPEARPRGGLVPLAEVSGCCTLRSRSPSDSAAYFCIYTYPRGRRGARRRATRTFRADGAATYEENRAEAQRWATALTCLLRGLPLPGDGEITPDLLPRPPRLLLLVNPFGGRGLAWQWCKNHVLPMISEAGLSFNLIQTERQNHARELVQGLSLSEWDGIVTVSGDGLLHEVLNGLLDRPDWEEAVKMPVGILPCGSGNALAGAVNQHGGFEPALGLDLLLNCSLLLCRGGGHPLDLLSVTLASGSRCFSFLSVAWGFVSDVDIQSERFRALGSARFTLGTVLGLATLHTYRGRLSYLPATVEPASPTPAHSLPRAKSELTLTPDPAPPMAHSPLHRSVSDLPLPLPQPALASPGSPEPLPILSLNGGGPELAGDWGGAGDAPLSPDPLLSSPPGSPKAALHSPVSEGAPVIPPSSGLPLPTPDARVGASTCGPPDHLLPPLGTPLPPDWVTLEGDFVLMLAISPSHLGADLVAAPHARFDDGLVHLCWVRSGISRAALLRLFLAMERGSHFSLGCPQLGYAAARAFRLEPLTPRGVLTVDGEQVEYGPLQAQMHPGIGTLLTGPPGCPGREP
The conditions noted are these: at 0.1 µM.

Assay [13] has as its target T3, Sphingosine kinase 2 (Homo sapiens). The conditions noted are these: at 1 µM.
The target in assay [14] is Casein kinase II subunit alpha (Homo sapiens) (UniProt P68400). The conditions noted are these: at 0.1 µM.
For assay [15] the target is unchanged. The conditions noted are these: at 1 µM.
Assay [16] addresses T4, Inhibitor of nuclear factor kappa-B kinase subunit alpha (Homo sapiens) (UniProt O15111).
T4 sequence (whole entry): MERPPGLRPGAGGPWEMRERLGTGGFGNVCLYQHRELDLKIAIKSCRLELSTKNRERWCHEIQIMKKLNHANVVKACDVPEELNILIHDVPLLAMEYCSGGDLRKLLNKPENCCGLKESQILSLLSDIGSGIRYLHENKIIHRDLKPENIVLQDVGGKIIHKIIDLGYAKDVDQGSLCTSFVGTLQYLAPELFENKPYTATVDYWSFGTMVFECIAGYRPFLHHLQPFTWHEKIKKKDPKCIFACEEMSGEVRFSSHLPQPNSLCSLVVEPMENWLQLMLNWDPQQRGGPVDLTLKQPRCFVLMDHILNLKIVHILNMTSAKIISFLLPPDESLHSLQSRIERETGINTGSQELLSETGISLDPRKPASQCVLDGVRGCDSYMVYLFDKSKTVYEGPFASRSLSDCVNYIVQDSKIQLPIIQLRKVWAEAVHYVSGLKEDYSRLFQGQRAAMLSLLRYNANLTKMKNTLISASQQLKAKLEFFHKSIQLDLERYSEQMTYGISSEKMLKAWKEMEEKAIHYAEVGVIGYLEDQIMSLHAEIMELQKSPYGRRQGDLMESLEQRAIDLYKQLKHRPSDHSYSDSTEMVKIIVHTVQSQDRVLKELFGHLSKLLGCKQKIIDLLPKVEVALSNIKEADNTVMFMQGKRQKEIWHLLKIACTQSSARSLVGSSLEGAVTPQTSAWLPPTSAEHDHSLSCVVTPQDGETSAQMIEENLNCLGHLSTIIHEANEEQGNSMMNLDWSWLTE
The conditions noted are these: at 0.1 µM.

The target in assay [17] is T4, Inhibitor of nuclear factor kappa-B kinase subunit alpha (Homo sapiens). The conditions noted are these: at 1 µM.
The target in assay [18] is T5, Inhibitor of nuclear factor kappa-B kinase subunit beta (Homo sapiens) (UniProt O14920).
T5 sequence (whole entry): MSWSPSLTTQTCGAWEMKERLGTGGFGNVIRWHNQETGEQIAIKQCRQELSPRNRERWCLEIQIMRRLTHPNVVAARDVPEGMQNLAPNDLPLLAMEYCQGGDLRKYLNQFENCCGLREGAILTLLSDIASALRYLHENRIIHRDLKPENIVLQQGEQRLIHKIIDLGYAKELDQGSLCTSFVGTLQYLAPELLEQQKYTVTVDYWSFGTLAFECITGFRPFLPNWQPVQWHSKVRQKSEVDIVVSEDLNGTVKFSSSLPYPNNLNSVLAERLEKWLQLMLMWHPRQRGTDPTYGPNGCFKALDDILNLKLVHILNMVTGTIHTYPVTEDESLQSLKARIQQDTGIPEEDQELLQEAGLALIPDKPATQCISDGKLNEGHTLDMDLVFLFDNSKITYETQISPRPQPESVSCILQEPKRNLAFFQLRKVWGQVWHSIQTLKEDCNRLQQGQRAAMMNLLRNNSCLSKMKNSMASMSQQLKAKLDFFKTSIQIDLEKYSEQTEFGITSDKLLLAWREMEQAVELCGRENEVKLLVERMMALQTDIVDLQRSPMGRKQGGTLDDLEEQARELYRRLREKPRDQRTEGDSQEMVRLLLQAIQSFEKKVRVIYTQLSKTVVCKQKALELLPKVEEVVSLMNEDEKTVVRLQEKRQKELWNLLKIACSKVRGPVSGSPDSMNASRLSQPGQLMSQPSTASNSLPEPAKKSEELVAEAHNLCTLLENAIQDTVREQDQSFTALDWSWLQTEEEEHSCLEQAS
The conditions noted are these: at 0.1 µM.

The target of assay [19] is T5, Inhibitor of nuclear factor kappa-B kinase subunit beta (Homo sapiens). The conditions noted are these: at 1 µM.
For assay [20], the target named is T6, Inhibitor of nuclear factor kappa-B kinase subunit epsilon (Homo sapiens) (UniProt Q14164).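 Also: mean inhibition of IKKε reported, from the GSK PKIS dataset.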
T6 sequence (whole entry): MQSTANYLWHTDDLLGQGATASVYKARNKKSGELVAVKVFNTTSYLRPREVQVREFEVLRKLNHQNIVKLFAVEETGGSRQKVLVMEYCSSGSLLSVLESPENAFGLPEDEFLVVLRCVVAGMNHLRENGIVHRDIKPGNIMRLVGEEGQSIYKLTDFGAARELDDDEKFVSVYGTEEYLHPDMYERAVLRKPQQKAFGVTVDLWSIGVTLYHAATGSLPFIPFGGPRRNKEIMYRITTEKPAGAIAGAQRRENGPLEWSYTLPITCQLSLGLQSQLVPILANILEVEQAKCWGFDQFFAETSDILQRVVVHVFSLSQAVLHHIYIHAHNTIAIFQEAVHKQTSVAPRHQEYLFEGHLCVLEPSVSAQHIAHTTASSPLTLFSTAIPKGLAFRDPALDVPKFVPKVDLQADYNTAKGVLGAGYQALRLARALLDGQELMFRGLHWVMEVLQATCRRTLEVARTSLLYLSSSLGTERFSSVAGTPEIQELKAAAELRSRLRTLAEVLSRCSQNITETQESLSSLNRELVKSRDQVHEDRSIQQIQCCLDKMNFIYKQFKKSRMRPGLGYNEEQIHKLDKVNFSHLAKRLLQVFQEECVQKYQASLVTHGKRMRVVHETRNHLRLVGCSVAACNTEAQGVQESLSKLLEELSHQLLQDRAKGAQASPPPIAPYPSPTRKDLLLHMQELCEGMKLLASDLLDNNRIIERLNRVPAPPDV
The conditions noted are these: at 0.1 µM.

Our source for the inhibition values is ChEMBL document CHEMBL1961873, “Compounds: GSK PKIS; Assays: Nanosyn kinase panel” (2012).

Molecules are shown by their SMILES.

Chain of Phosphatidylinositol 4-kinase beta (Homo sapiens) (Q9UBF8 2-816 limits assumed): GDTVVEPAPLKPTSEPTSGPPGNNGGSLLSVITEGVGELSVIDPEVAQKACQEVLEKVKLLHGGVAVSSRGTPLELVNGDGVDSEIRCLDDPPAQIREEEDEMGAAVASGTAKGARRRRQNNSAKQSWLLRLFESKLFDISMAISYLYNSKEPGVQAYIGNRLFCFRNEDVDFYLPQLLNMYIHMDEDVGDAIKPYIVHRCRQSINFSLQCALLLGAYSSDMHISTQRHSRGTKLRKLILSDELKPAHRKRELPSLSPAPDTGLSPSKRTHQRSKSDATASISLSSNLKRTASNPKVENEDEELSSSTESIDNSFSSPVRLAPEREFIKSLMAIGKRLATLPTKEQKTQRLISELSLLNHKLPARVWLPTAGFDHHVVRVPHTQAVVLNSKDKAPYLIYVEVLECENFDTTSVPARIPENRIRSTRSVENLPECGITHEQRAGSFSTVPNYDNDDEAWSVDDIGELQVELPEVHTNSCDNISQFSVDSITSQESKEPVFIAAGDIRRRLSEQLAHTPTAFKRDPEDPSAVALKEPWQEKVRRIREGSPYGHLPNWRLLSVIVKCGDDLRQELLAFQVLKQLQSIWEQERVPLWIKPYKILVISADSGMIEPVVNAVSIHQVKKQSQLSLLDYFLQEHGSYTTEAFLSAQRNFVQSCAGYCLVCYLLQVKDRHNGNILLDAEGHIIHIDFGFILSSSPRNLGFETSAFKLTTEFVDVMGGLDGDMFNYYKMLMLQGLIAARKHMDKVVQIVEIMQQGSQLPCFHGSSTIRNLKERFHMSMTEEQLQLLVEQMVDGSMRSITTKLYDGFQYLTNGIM
Chain of SRSF protein kinase 1 (Homo sapiens) (Q96SB4 whole entry): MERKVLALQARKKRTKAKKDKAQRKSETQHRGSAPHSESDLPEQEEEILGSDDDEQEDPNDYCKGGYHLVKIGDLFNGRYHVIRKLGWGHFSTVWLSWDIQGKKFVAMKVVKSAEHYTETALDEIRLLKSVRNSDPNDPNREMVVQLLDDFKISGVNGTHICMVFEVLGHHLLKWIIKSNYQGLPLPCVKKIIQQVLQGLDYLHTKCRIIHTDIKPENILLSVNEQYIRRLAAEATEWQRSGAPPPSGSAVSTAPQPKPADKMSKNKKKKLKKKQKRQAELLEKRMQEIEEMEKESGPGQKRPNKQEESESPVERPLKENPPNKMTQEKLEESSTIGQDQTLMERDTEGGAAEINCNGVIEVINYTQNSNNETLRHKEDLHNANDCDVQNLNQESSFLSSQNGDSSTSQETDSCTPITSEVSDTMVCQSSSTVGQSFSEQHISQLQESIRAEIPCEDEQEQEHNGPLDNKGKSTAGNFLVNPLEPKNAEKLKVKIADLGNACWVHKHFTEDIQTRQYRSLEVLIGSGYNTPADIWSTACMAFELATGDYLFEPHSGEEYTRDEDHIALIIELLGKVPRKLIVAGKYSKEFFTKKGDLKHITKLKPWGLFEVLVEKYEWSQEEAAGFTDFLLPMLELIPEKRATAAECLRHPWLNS
Chain of Casein kinase II subunit alpha (Homo sapiens) (P68400 whole entry, looked up): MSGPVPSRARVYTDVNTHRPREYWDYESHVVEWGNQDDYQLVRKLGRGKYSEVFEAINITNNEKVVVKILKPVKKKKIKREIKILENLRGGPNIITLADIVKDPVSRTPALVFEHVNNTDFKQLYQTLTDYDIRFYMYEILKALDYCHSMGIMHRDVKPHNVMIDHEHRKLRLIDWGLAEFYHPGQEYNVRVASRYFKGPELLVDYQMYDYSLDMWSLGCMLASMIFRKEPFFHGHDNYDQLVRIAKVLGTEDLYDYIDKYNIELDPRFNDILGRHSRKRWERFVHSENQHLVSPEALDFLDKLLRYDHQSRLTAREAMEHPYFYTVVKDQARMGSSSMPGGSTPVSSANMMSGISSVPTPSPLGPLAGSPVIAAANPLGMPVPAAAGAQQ
Chain of Phosphatidylinositol 4,5-bisphosphate 3-kinase catalytic subunit alpha isoform (Homo sapiens) (P42336 whole entry, canonical isoform): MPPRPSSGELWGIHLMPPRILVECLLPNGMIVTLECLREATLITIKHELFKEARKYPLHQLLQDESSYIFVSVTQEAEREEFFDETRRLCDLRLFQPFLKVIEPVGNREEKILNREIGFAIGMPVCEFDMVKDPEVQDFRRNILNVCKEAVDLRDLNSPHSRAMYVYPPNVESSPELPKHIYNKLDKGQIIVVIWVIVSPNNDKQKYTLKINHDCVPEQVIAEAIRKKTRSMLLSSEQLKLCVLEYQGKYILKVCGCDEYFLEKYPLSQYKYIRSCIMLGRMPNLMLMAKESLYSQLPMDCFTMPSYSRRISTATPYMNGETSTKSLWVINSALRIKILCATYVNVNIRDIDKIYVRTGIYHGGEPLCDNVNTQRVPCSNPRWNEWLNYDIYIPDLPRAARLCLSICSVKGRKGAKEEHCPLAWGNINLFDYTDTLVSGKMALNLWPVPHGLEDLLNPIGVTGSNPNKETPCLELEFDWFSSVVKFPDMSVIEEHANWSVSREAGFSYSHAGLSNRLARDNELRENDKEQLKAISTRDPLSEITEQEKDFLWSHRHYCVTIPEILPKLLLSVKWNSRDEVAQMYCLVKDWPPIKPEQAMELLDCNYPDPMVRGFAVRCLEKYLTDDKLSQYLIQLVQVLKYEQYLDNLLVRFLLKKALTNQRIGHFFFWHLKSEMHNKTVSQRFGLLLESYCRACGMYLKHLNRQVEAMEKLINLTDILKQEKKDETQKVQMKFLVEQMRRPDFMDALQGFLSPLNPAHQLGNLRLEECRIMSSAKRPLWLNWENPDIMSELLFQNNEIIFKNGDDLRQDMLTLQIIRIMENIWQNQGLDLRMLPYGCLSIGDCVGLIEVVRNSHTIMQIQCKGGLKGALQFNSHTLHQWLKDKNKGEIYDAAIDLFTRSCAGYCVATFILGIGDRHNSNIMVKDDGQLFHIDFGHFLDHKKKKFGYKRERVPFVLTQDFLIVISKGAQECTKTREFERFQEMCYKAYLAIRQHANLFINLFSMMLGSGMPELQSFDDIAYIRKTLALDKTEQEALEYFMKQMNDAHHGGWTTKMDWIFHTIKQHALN
Chain of Sphingosine kinase 1 (Homo sapiens) (Q9NYA1 whole entry): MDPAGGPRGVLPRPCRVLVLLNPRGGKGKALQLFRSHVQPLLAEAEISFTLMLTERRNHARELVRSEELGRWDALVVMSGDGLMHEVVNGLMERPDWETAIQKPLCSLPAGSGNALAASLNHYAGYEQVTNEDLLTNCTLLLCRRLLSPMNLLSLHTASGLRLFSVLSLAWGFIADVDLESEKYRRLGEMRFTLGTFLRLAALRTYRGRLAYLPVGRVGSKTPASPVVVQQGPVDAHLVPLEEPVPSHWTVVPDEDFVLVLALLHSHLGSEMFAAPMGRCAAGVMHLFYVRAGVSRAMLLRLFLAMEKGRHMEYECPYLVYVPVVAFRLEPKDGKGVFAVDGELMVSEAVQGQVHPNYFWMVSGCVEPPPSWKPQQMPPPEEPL

Turning to `O=C1NC(=O)C(c2cccc(Cl)c2)=C1Nc1ccc(Cl)c(C(=O)O)c1`, the inhibition in assay [1] is 1.67%; in assay [2], -2.19%; in assay [3], -1.47%; in assay [4], 3.63%; in assay [5] it was 1.55%; in assay [6], 1.72%. For the same molecule, the inhibition was -0.43% in [7]; 0.69% in [8]; -0.07% in [9]; 0.25% in assay [10]; 2.31% in assay [11]; -0.06% in assay [12]. The inhibition in assay [13] is 0.61%; in assay [14] it was 2.24%; in assay [15] it was 7.88%; in assay [16], 2.51%; in assay [17], -0.25%; in assay [18], 3.73%. The results for the inhibition in [19] and in assay [20] were 4.76% and 6.56%, respectively.

Turning to `CN(c1ccc(NC(=O)Nc2c(Cl)cccc2Cl)cc1)c1ccnc(Nc2cccc(CS(C)(=O)=O)c2)n1`, the inhibition in assay [1] was -0.86%; in assay [2], -0.25%; in assay [3], 2.16%; in assay [4], 0.53%; in [5], -1.22%; in assay [6], 0.12%. Also, the inhibition is -1.62% in assay [7]; 3.66% in [8]; 3.73% in [9]; -0.6% in assay [10]; -2.39% in [11]; 0.77% in assay [12]. The inhibition was -0.82% in assay [13]; 2.18% in [14]; 6.66% in [15]; -7.42% in [16]; 3.11% in [18]; 2.65% in [19]. The inhibition in assay [20] worked out at 6.91%.

Turning to `CS(=O)(=O)CCNCc1cc(-c2cc3c(Nc4ccc(OCc5cccc(F)c5)c(Cl)c4)ncnc3s2)cs1`, the inhibition is 6% in assay [1]; -3.5% in assay [2]; -2.78% in assay [3]; 4.7% in [4]; 5.78% in [5]; 0.67% in [6]. Also, the inhibition in [7] is 7.33%; in assay [8], -1.24%; in assay [9], 3.94%; in assay [10] it was 1.57%; in [11] it was 3.45%; in assay [12] it was -0.27%. The inhibition in assay [13] is 0.36%; in assay [15] it was 2.87%; in assay [16], 10.9%; in [17], 9.95%; in assay [18], 7.54%; in [19] it was 6.76%. In addition, in [20], the inhibition turned out to be 6.48%.

The inhibition is the relative decrease from the control value, in per cent.
